{"source": "PubChem BioAssay (Tox21)", "note": "A number with no mark means an inactive call. Activity calls are given as the source filed them. Calls come from the whole dose curve. % is set by controls: 0 for no effect and ±100 for the full control effect.", "data": [{"molecular_target": "Acetylcholinesterase (Homo sapiens) (UniProt P22303)", "sequence (P22303 whole entry, looked up)": "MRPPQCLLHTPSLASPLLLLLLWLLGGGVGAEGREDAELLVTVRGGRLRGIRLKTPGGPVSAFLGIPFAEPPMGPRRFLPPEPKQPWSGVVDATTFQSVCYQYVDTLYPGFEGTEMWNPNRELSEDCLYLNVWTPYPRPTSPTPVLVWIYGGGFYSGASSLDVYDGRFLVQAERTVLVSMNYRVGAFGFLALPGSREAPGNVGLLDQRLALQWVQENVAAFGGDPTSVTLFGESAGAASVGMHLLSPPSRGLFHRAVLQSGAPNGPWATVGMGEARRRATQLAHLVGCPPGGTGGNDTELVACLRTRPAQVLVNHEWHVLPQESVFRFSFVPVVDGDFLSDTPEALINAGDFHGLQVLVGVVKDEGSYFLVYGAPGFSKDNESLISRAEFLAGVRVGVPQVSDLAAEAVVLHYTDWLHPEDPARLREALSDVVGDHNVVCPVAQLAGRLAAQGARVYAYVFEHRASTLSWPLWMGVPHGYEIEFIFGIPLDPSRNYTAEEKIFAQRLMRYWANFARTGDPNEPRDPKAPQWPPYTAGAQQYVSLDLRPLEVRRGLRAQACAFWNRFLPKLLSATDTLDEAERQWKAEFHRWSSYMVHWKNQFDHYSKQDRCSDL", "assay": "Acetylcholinesterase (AChE) small molecule antagonists: enzyme-based qHTS assay with human liver microsomes (AID 1347399); note: nearly all actives have a fitted effect of over 60% in size", "conditions": "Potency: qHTS inhibition; outcome: qHTS inhibition; series mostly up to 115 µM; activity change, negative = inhibition: at the top concentration", "text": "National Center for Advancing Translational Sciences [NCATS]\nDivision of Preclinical Innovation [DPI]\nU.S. Environmental Protection Agency [EPA]\nNational Institutes of Environmental Health Sciences [NIEHS]\nNational Toxicology Program [NTP]\nU.S. Food and Drug Administration [FDA]\nAcetylcholinesterase (AChE) is the primary cholinesterase in the body that hydrolyzes a key neurotransmitter, acetylcholine. Inhibition of AChE activity can lead to neurotoxicity. The known inhibitors include organophosphorous pesticides (OP), chemical warfare agents, drugs, and various phytochemicals. Some compounds like OP compounds may need metabolic activation to be active AChE inhibitors. The cytochrome P450 (CYP) superfamily in the human microsomes is responsible for the metabolism of various endogenous and exogenous compounds.\nAn enzyme-based assay with the recombinant human AChE, human liver microsomes and Amplite Colormetric acetylcholinesterase assay kit (AAT Bioquest, Sunnyvale, CA) was used to evaluate compounds in the Tox21 10K library that need metabolic activation for AChE inhibition. The assay uses 5, 5-dithiobis-(2-nitrobenzoic acid) (DTNB) to quantify the thiocholine produced from the hydrolysis of acetylthiocholine by AChE.\nTox21 Assay Protocol Summary:\nFor the enzyme-based AChE assay with microsomes addition, a mixture of human AChE (50 mU/mL) and human liver microsomes (0.25 mg/mL, final concentration) in 3 uL/well was dispensed into black, clear-bottom 1536-well plates using a Multidrop Combi dispenser (Thermo Scientific, MA). Then, 23 nL of compound or DMSO (vehicle control) was transferred into the assay plates by a Pintool Station (Wako Automation, CA). Following compound addition, 1 uL of NADPH (0.25 mg/mL, final concentration) was transferred to the assay plate by a Flying Reagent Dispenser (Beckman Coulter, CA). The plates were incubated for 30 min at 37 C and 5% CO2, followed by the addition of 4 uL of colorimetric detection cocktail solution (DTNB, acetylthiocholine) into each well using a Flying Reagent Dispenser (Beckman Coulter, CA) and then 10 min incubation at room temperature.", "values": [{"smiles": "CCOc1cc(N)c(Cl)cc1C(=O)NCC1CN(Cc2ccc(F)cc2)CCO1", "note": "(stereo not given)", "activity change, negative = inhibition": "0.426% [at 53 µM]"}, {"smiles": "CN(C)C(=O)Nc1ccccc1", "activity change, negative = inhibition": "-0.898%"}, {"smiles": "O=C(O)[C@H](O)c1ccccc1", "activity change, negative = inhibition": "-13% [at 53 µM]"}, {"smiles": "C=CC(=C)CC/C=C(\\C)CCC=C(C)C", "activity change, negative = inhibition": "-0.162% [at 23.6 µM]"}, {"smiles": "Nc1ccn(C2CO[C@H](CO)O2)c(=O)n1", "note": "(stereo not given in full)", "activity change, negative = inhibition": "2.02% [at 53 µM]"}, {"smiles": "CCOC(=O)N1CCC(Nc2ccc(Cl)cc2N)CC1", "activity change, negative = inhibition": "-6.29% [at 53 µM]"}, {"smiles": "COc1ccc(COC=O)cc1", "activity change, negative = inhibition": "0.0166%"}, {"smiles": "Fc1ccc(C(c2ccc(F)cc2)N2CCN(C/C=C/c3ccccc3)CC2)cc1", "activity change, negative = inhibition": "-1.07% [at 53 µM]"}, {"smiles": "OC[C@@H](O)[C@H](O)[C@@H](O)[C@@H](O)CO", "activity change, negative = inhibition": "0.229%"}, {"smiles": "O=C(O)c1c2ccccc2cc2ccccc12", "activity change, negative = inhibition": "-0.307%"}, {"smiles": "CCCCCCCCCCCCCC(=O)OCC(O)CO", "note": "(stereo not given)", "activity change, negative = inhibition": "-0.475%"}, {"smiles": "CC1=NN(c2ccc(S(=O)(=O)O)cc2)C(=O)C1N=Nc1ccccc1", "note": "(stereo not given)", "activity change, negative = inhibition": "26.8%"}, {"smiles": "CCCCCCOc1ccc(N)cc1", "activity change, negative = inhibition": "4.46%"}, {"smiles": "Clc1ccc(C(Cn2ccnc2)OCc2c(Cl)cccc2Cl)c(Cl)c1", "note": "(stereo not given)", "activity change, negative = inhibition": "1.2% [at 53 µM]"}, {"smiles": "Cc1ccc(O)c([C@H](CCN(C(C)C)C(C)C)c2ccccc2)c1", "activity change, negative = inhibition": "-1.62% [at 53 µM]"}, {"smiles": "C[C@@H]1CCC[C@H](C)N1CCCC(O)(c1ccccc1)c1ccccn1", "note": "(stereo not given in full)", "activity change, negative = inhibition": "0.84% [at 53 µM]"}, {"smiles": "CCOc1ccc2nc3cc(N)ccc3c(N)c2c1", "activity change, negative = inhibition": "2.06% [at 53 µM]"}, {"smiles": "CC(=O)OC(C)C[N+](C)(C)C", "note": "(stereo not given)", "activity change, negative = inhibition": "-2.07% [at 53 µM]"}, {"smiles": "FC(F)(F)C(Cl)(Cl)Cl", "activity change, negative = inhibition": "-1.67%"}, {"smiles": "N=C(N)S(=O)O", "activity change, negative = inhibition": "3.47%"}, {"smiles": "CC(NC(CCc1ccccc1)C(=O)O)C(=O)N1C(=O)N(C)CC1C(=O)O", "note": "(stereo not given)", "activity change, negative = inhibition": "0.923% [at 53 µM]"}, {"smiles": "Cc1ccc(C2OC[C@@H]3OC(c4ccc(C)cc4)O[C@H]([C@H](O)CO)[C@@H]3O2)cc1", "note": "(stereo not given in full)", "activity change, negative = inhibition": "0.165%"}, {"smiles": "O=C(O)c1c(O)c(-c2ccccc2)nc2ccccc12", "activity change, negative = inhibition": "0.443% [at 53 µM]"}, {"smiles": "CNCCCC1c2ccccc2C=Cc2ccccc21", "outcome": "inactive"}, {"smiles": "O=C1OC(=O)C2CCCCC12", "note": "(stereo not given)", "activity change, negative = inhibition": "0%"}, {"smiles": "CC(S)C(=O)NCC(=O)O", "note": "(stereo not given)", "activity change, negative = inhibition": "-5.74% [at 53 µM]"}, {"smiles": "CC(C)=CCC[C@H](C)CCO", "activity change, negative = inhibition": "-1.66%"}, {"smiles": "C[n+]1cc2c3c(ccc2c2ccc4cc5c(cc4c21)OCO5)OCO3", "activity change, negative = inhibition": "-3.24% [at 23.6 µM]"}, {"smiles": "C/C=C/C(=O)CC", "activity change, negative = inhibition": "-3.23% [at 23.6 µM]"}, {"smiles": "COc1ccnc(CS(=O)c2nc3cc(OC(F)F)ccc3[nH]2)c1OC", "note": "(stereo not given)", "activity change, negative = inhibition": "1.31%"}, {"smiles": "FC(F)OC(Cl)C(F)(F)F", "note": "(stereo not given)", "activity change, negative = inhibition": "1.16%"}, {"smiles": "CC(C)=CCC/C(C)=C\\C#N", "activity change, negative = inhibition": "0.0764%"}, {"smiles": "CCN(CC)CCOc1ccccc1C(=O)CCc1ccccc1", "activity change, negative = inhibition": "-0.452% [at 53 µM]"}, {"smiles": "COc1cc(-c2nc(NC(=O)c3cc4cc(C)cc(C)c4n3CC(=O)O)sc2CCC2CCCCC2)c(OC)cc1Cl", "activity change, negative = inhibition": "6.1%"}, {"smiles": "Nc1nc(=O)n([C@@H]2O[C@H](CO)[C@@H](O)[C@@H]2F)cc1I", "activity change, negative = inhibition": "-0.154% [at 53 µM]"}, {"smiles": "CC(C)(C)C1CCC(=O)CC1", "activity change, negative = inhibition": "-4.03%"}, {"smiles": "COC(=O)c1cc(Cl)ccc1OC", "activity change, negative = inhibition": "-0.168% [at 53 µM]"}, {"smiles": "CCOC(=O)COC(=O)c1cc(Oc2ccc(C(F)(F)F)cc2Cl)ccc1[N+](=O)[O-]", "activity change, negative = inhibition": "-1.68%"}, {"smiles": "CCCCCCCC/C=C/CCCOC(C)=O", "activity change, negative = inhibition": "-1.99%"}, {"smiles": "CN(C)CCOC(c1ccc(Cl)cc1)c1ccccn1", "note": "(stereo not given)", "activity change, negative = inhibition": "0.712% [at 53 µM]"}]}]}
